What all share (settings): mRNA level, 48 h; actives raise or lower the signal
Read-out in assay [1]: ATP-citrate lyase (ACLY), ACLY (gene 47)
Description: LTEA_HepaRG_ACLY: Life Technologies and Expression Analysis (LTEA) Assay for ATP-citrate lyase (ACLY) using HepaRG (AID 2283466). Summed up: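 qRT-PCR readout of ACLY transcript after 48 h chemical treatment of HepaRG cells; expression normalized to three housekeeping genes. Eight-point half-log series, highest 100 uM, 0.5% DMSO vehicle. Gain or loss fitted against DMSO baseline.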

Read-out in assay [2]: Peroxisomal acyl-coenzyme A oxidase 1 (ACOX1) gene, ACOX1 (gene 51)
Description: LTEA_HepaRG_ACOX1: Life Technologies and Expression Analysis (LTEA) Assay for Peroxisomal acyl-coenzyme A oxidase 1 (ACOX1) gene using HepaRG (AID 2283467). Summed up:
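HepaRG, 48 h chemical exposure, 8-pt half-log series from 100 uM top, 0.5% DMSO vehicle, duplicates. Readout: ACOX1 mRNA by Fluidigm qRT-PCR, housekeeping-normalized; bidirectional fit vs DMSO baseline.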

Read-out in assay [3]: Alkaline Phosphatase, Placental (ALPP) gene, ALPP (gene 250)
The assay can be described thus: LTEA_HepaRG_ALPP: Life Technologies and Expression Analysis (LTEA) Assay for Alkaline Phosphatase, Placental (ALPP) gene using HepaRG (AID 2283468).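 As to AC50: differentiated human HepaRG liver cells in serum-free induction medium; ALPP transcript by TaqMan qRT-PCR normalized to ACTB GAPDH and POLR2A.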 In a few lines: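 Expression of ALPP was quantified by qRT-PCR against three housekeeping genes in human HepaRG cultures treated for 48 h with an eight-point concentration series up to 100 uM. Activity in either direction was fitted relative to 0.5% DMSO.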

Read-out in assay [4]: Bcl-2 (BAD) gene, BAD (gene 572)
The assay can be described thus: LTEA_HepaRG_BAD: Life Technologies and Expression Analysis (LTEA) Assay for Bcl-2 (BAD) gene using HepaRG (AID 2283469). Summed up:
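HepaRG, 48 h exposure, 8-pt half-log curve from 100 uM in 0.5% DMSO, duplicates. Readout: TaqMan qRT-PCR for BAD mRNA, housekeeping-normalised (ACTB/GAPDH/POLR2A); gain or loss fitted against DMSO baseline.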

Read-out in assay [5]: Bcl-2 (BAX) gene, BAX (gene 581)
Description: LTEA_HepaRG_BAX: Life Technologies and Expression Analysis (LTEA) Assay for Bcl-2 (BAX) gene using HepaRG (AID 2283470). In a few lines:
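Cells were thawed, plated for 48 h, moved to serum-free induction medium and dosed for 48 h (highest concentration 100 uM, half-log steps, 0.5% DMSO). Total RNA was then analysed for BAX expression by qRT-PCR.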

Read-out in assay [6]: Alpha-fetoprotein (AFP) gene, AFP (gene 174)
Description: LTEA_HepaRG_AFP: Life Technologies and Expression Analysis (LTEA) Assay for Alpha-fetoprotein (AFP) gene using HepaRG (AID 2283472).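 As to AC50: AFP transcript by TaqMan qRT-PCR normalized to ACTB GAPDH and POLR2A.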 Summed up: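 Chemicals were tested on differentiated HepaRG cells for 48 hours at eight concentrations up to 100 uM, with 0.5% DMSO as vehicle. AFP expression was then quantified by qRT-PCR and analyzed for gain or loss relative to DMSO.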

Read-out in the next assay: BCL2L11 (gene 10018)
Description: LTEA_HepaRG_BCL2L11: Life Technologies and Expression Analysis (LTEA) Assay for Bcl-2 (BCL2L11) gene using HepaRG (AID 2283473). In a few lines: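 Cells were plated, cultured 48 h, switched to serum-free induction medium, then dosed in duplicate for 48 h at eight half-log concentrations up to 100 uM. Lysates underwent RNA isolation and TaqMan qRT-PCR; gain or loss versus DMSO was fitted.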

Read-out in assay [7]: Apoptosis regulator Bcl-2 (Homo sapiens) (UniProt P10415)
Description: LTEA_HepaRG_BCL2: Life Technologies and Expression Analysis (LTEA) Assay for Bcl-2 gene using HepaRG (AID 2283475). Summed up:
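Plated human HepaRG cells are exposed to test chemicals for 48 h across eight concentrations from 100 uM downward in half-log steps (0.5% DMSO). BCL2 expression is then measured by qRT-PCR with housekeeping normalisation and fitted bidirectionally against vehicle.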

Read-out in assay [8]: Apolipoprotein A-V (APOA5) gene, APOA5 (gene 116519)
Description: LTEA_HepaRG_APOA5: Life Technologies and Expression Analysis (LTEA) Assay for Apolipoprotein A-V (APOA5) gene using HepaRG (AID 2283474). In a few lines: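 Human liver HepaRG cells are treated 48 h with test chemicals (100 uM top, half-log dilutions, 0.5% DMSO). APOA5 mRNA induction or loss is measured by qRT-PCR relative to vehicle.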

Read-out in assay [9]: adenosine kinase (ADK) gene, ADK (gene 132)
Description: LTEA_HepaRG_ADK: Life Technologies and Expression Analysis (LTEA) Assay for adenosine kinase (ADK) gene using HepaRG (AID 2283471). Summed up: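 Read-out is ADK transcript level measured by qRT-PCR and normalised to three housekeeping genes. Cells are human HepaRG, dosed for 48 h at up to 100 uM in 0.5% DMSO. Gain or loss of signal is fitted against DMSO controls.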

Activity calls are given as the source filed them. The calls were made as follows: active = hit-call score of the fitted dose curve at least 0.9, where 1 is the maximum; inactive = score below 0.9.

Chain of Apoptosis regulator Bcl-2 (Homo sapiens) (P10415 whole entry, looked up): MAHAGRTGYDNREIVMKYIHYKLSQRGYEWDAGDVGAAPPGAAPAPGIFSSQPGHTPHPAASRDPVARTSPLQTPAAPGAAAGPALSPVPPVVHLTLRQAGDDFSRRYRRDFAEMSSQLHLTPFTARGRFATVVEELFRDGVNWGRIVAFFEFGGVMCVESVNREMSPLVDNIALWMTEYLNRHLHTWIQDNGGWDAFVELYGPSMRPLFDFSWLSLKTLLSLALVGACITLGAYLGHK

`CCN(Cc1cccc(S(=O)(=O)O)c1)c1ccc(C(=C2C=CC(=[N+](CC)Cc3cccc(S(=O)(=O)O)c3)C=C2)c2ccccc2S(=O)(=O)[O-])cc1`: the compound was classed as inactive in assay [1], in [2], in [3], in [4], in [5] and in assay [6]. Moreover, the outcome (with BCL2L11 (gene 10018); in assay [7]) was inactive.

Take `CC(C)(O)c1ccc(CNC(=O)c2cccnc2Oc2ccc3nonc3c2)cc1`: the call in [1], in [2], in [3], in assay [4], in assay [5] and in assay [6] was inactive. For the same compound, the outcome (with BCL2L11 (gene 10018); in assay [7]) was inactive.

For orientation: AC50 means the midpoint of the concentration-response curve, whichever way the signal moves. Take `COc1cc(C(=O)NC2CCN(C)CC2)ccc1Nc1ncc2c(n1)N(C1CCCC1)CC(F)(F)C(=O)N2C`: the AC50 was 12.2 µM (active) in [2]; 3.13 µM (active) in assay [3]; 11.1 µM (active) in assay [4]; 46.5 µM (active) with BCL2L11 (gene 10018); 4.65 µM (active) in assay [8]. Moreover, the call in assay [5], in assay [6] and in assay [7] was inactive.

With `CCOC(=O)O[C@H](C)OC(=O)c1ccc2c(c1)cc(C(=O)NC1CCN(C(C)C)CC1)n2Cc1cc(-c2ccc(Cl)s2)on1`, the outcome (in [2]; in assay [4]; in [5]; in assay [6]; with BCL2L11 (gene 10018); in [8]) was inactive. In assay [7], the call was inactive. Further, the AC50 in assay [3] was 16.9 µM (active).

Regarding `CCCCCCCCCC(=O)O`, the outcome in assay [2], in assay [3], in [4], in [5], in assay [9] and in [6] was inactive. For the same compound, the call (in the assay with BCL2L11 (gene 10018); in [7]) was inactive.

With `Oc1ccccc1`, the outcome in assay [2], in assay [3], in assay [4], in [5], in assay [9] and in assay [6] was inactive. For the same compound, the call (with BCL2L11 (gene 10018); in [8]; in [7]) was inactive.

On to `CCCC(=O)OCCC(C)C`, for which the outcome (in assay [2]; in assay [3]; in assay [4]; in assay [5]; in assay [6]; with BCL2L11 (gene 10018)) was inactive. Also, the call in [7] was inactive.

For `Cc1cc2c(cc1C(F)(F)F)N(C(=O)Nc1ccc(Oc3cccnc3C)nc1)CC2`, the AC50 was 46 µM (active) in [2]; 15.8 µM (active) in assay [3]; 82.4 µM (active) in [9]; 19.9 µM (active) in assay [6]; 81.3 µM (active) with BCL2L11 (gene 10018). The compound was called inactive in assay [4], in [5] and in [7].

`CN(C[C@@H](CC[N+]12CCC(C3CCCCC3)(CC1)CC2)c1ccc(Cl)c(Cl)c1)C(=O)c1cc(C(F)(F)F)cc(C(F)(F)F)c1`: the concentration at half-maximal activity (AC50) in [2] was 63.5 µM (active); in assay [3], 3.14 µM (active); in assay [6] it was 23.2 µM (active); in assay [8], 8.93 µM (active). Moreover, the outcome (in assay [4]; in assay [5]; in [9]; with BCL2L11 (gene 10018); in assay [7]) was inactive.

Turning to `CCN(Cc1cccnc1)C(=O)c1cccc(Cl)c1[C@]1(C)C(=O)N(Cc2ccc(OC)cc2OC)c2ccc(Cl)cc21`, the AC50 in [2] is 18.2 µM (active); in [3] it was 10.1 µM (active); in assay [5] it was 24.7 µM (active); in assay [6], 19.4 µM (active); in assay [7], 11.4 µM (active). The outcome (in assay [4]; with BCL2L11 (gene 10018)) was inactive.

Take `CC/C(=C(/CC)c1ccc(O)cc1)c1ccc(O)cc1`: the AC50 in [2] is 93.1 µM (active); in assay [9], 94.1 µM (active); with BCL2L11 (gene 10018), 88.8 µM (active). Moreover, the compound was called inactive in assay [3], in assay [4], in [5], in [6] and in [7].

Take `O=C1c2ccccc2C(=O)N1CCc1noc(-c2ccc(CN3CCCCCC3)s2)n1`: the result in assay [2], in assay [3], in assay [4], in [5], in [9] and in [6] was inactive. In addition, the result (with BCL2L11 (gene 10018); in assay [7]) was inactive.

Turning to `CC(C)(C)c1cc(/C=C2\SC(N)=NC2=O)cc(C(C)(C)C)c1O`, the values for the AC50 (in assay [2]; with BCL2L11 (gene 10018); in [7]) were 26.1 µM (active), 96.8 µM (active) and 21.1 µM (active), respectively. The compound was classed as inactive in assay [3], in assay [4], in assay [5] and in assay [6].

Regarding `CC[C@H](NC(=O)c1cc(F)ccc1NS(=O)(=O)c1cccc2cccnc12)c1ccccc1`, the half-maximal activity concentration (AC50) in assay [2] is 71.3 µM (active); in assay [5], 9.47 µM (active); in assay [6], 32.1 µM (active); in assay [8], 60.5 µM (active). The call (in [3]; in assay [4]; with BCL2L11 (gene 10018); in [7]) was inactive.

Consider `Cc1ccc(C(C)C)cc1`, for which the call in assay [2], in assay [3], in assay [4], in assay [5], in assay [9] and in assay [6] was inactive. For the same compound, the outcome (with BCL2L11 (gene 10018); in assay [8]; in [7]) was inactive.

For the compound `O=C(O)Cc1cc(I)c(Oc2ccc(O)c(I)c2)c(I)c1`, the AC50 in [2] was 86 µM (active); in assay [3] it was 76.9 µM (active); in assay [5] it was 87.2 µM (active); in assay [6], 74.7 µM (active); in [7], 84 µM (active). Also, the result (in assay [4]; in assay [9]; with BCL2L11 (gene 10018)) was inactive.

With `OC12N=C(c3ccccc3)SC1Cc1cc(Cl)ccc12` (stereo not drawn), the AC50 in assay [2] was 21.1 µM (active); in assay [3] it was 35.7 µM (active); in assay [6], 36.4 µM (active); with BCL2L11 (gene 10018), 2.86 µM (active); in assay [7] it was 20.3 µM (active). Besides, the compound was classed as inactive in [4] and in assay [5].

Regarding `CC(O)CC(C)(C)O` (stereo not drawn), the compound was called inactive in assay [2], in assay [3], in assay [4], in [5], in assay [9] and in [6]. The result (in the assay with BCL2L11 (gene 10018); in assay [7]) was inactive.

In the case of `CC1(C)NC(=O)N(c2ccc([N+](=O)[O-])c(C(F)(F)F)c2)C1=O`, the AC50 in assay [2] was 63.7 µM (active); in assay [3] it was 50 µM (active); in [6] it was 80.5 µM (active); in assay [8] it was 67.9 µM (active); in assay [7], 78.9 µM (active). For the same compound, the call (in assay [4]; in assay [5]; with BCL2L11 (gene 10018)) was inactive.

For `CCN(CC)C(=O)c1cc(S(=O)(=O)Cc2ccccc2)c(N2CCC(c3ccccc3)CC2)cc1N(CC)CCN(C)C`, the AC50 in assay [2] was 32.7 µM (active); in [3], 31.5 µM (active); in the assay with BCL2L11 (gene 10018) it was 25.7 µM (active). Further, the outcome in assay [4], in [5], in assay [6] and in assay [7] was inactive.

The values above are taken from PubChem BioAssay (EPA / NIEHS).
